Data taken from PubChem BioAssay (EPA / NIEHS).
Active and inactive are the calls of the source. How the source made its calls: active means hit-call score of the fitted dose curve at least 0.9, where 1 is the maximum; inactive means score below 0.9.

Experiments:
[1] = read-out: Interleukin-8 (IL8), CXCL8 (gene 3576); experiment: BSK_CASM3C_IL8: BioMAP Diversity Plus: CASM3C Assay for Interleukin-8 (IL8) Biomarker Activity (AID 2283042); conditions: primary human coronary artery smooth muscle cells; actives raise or lower the signal;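 further: IL-8 protein level quantified by ELISA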
[2] = read-out: Human Leukocyte Antigen - DR isotype (HLADR), HLA-DRA (gene 3122); experiment: BSK_CASM3C_HLADR: BioMAP Diversity Plus: CASM3C Assay for Human Leukocyte Antigen - DR isotype (HLADR) Biomarker Activity (AID 2283043); conditions: primary human coronary artery smooth muscle cells; actives raise or lower the signal;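 further: cell-surface HLA-DR protein level quantified by ELISA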
[3] = read-out: Macrophage colony-stimulating factor (MCSF), CSF1 (gene 1435); experiment: BSK_CASM3C_MCSF: BioMAP Diversity Plus: CASM3C Assay for Macrophage colony-stimulating factor (MCSF) Biomarker Activity (AID 2283044); conditions: primary human coronary artery smooth muscle cells; actives raise or lower the signal;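 further: M-CSF protein amount quantified by ELISA after 24 h exposure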
[4] = read-out: Low-density lipoprotein receptor (LDLR), LDLR (gene 3949); experiment: BSK_CASM3C_LDLR: BioMAP Diversity Plus: CASM3C Assay for Low-density lipoprotein receptor (LDLR) Biomarker Activity (AID 2283045); conditions: primary human coronary artery smooth muscle cells; actives raise or lower the signal;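 further: LDLR protein level on the cell surface quantified by ELISA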
[5] = read-out: Monocyte Chemoattractant Protein-1 (MCP1), CCL2 (gene 6347); experiment: BSK_CASM3C_MCP1: BioMAP Diversity Plus: CASM3C Assay for Monocyte Chemoattractant Protein-1 (MCP1) Biomarker Activity (AID 2283046); conditions: primary human coronary artery smooth muscle cells; actives raise or lower the signal
[6] = BSK_CASM3C_Proliferation: Cell Proliferation Assessment in the BioMAP Diversity Plus: CASM3C Assay (AID 2283047); conditions: primary human coronary artery smooth muscle cells;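 further: sulforhodamine B total protein stain as relative cell number at 560 nm; sub-confluent cells exposed 48 h before staining; fitted both ways against DMSO so gain or loss of cell number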
[7] = read-out: Monokine induced gamma interferon (MIG), CXCL9 (gene 4283); experiment: BSK_CASM3C_MIG: BioMAP Diversity Plus: CASM3C Assay for Monokine induced gamma interferon (MIG) Biomarker Activity (AID 2283048); conditions: primary human coronary artery smooth muscle cells; actives raise or lower the signal;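 further: MIG protein level measured by ELISA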
[8] = read-out: serum amyloid A (SAA), SAA1 (gene 6288); experiment: BSK_CASM3C_SAA: BioMAP Diversity Plus: CASM3C Assay for serum amyloid A (SAA) Biomarker Activity (AID 2283049); conditions: primary human coronary artery smooth muscle cells; actives raise or lower the signal
[9] = BSK_CASM3C_SRB: Viability Assessment in the BioMAP Diversity Plus: CASM3C Assay (AID 2283050); conditions: primary human coronary artery smooth muscle cells;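 further: total protein by SRB staining as cytotoxicity measure in parallel cultures; cells exposed to compound for 24 h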
[10] = read-out: Thrombomodulin, THBD (gene 7056); experiment: BSK_CASM3C_Thrombomodulin: BioMAP Diversity Plus: CASM3C Assay for Thrombomodulin Biomarker Activity (AID 2283051); conditions: primary human coronary artery smooth muscle cells; actives raise or lower the signal;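 further: thrombomodulin protein level measured by ELISA 24 h after dosing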
[11] = read-out: Tissue Factor, F3 (gene 2152); experiment: BSK_CASM3C_TissueFactor: BioMAP Diversity Plus: CASM3C Assay for Tissue Factor Biomarker Activity (AID 2283052); conditions: primary human coronary artery smooth muscle cells; actives raise or lower the signal;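 further: cell surface tissue factor protein level read by ELISA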
[12] = read-out: Interferon-gamma inducible Protein 10 (IP10), CXCL10 (gene 3627); experiment: BSK_hDFCGF_IP10: BioMAP Diversity Plus: hDFCGF Assay for Interferon-gamma inducible Protein 10 (IP10) Biomarker Activity (AID 2283053); conditions: primary human foreskin fibroblasts; actives raise or lower the signal
Procedure, shortened: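 ELISA quantification of IP-10 after a 24 h chemical exposure of human dermal foreskin fibroblast primary cultures. Both increases and decreases versus DMSO fitted.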

[13] = read-out: Urokinase-type plasminogen activator receptor (uPAR), PLAUR (gene 5329); experiment: BSK_CASM3C_uPAR: BioMAP Diversity Plus: CASM3C Assay for Urokinase-type plasminogen activator receptor (uPAR) Biomarker Activity (AID 2283054); conditions: primary human coronary artery smooth muscle cells; actives raise or lower the signal;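 further: cell-surface uPAR protein level quantified by ELISA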
[14] = read-out: Vascular cell adhesion molecule 1 (VCAM1), VCAM1 (gene 7412); experiment: BSK_CASM3C_VCAM1: BioMAP Diversity Plus: CASM3C Assay for Vascular cell adhesion molecule 1 (VCAM1) Biomarker Activity (AID 2283055); conditions: primary human coronary artery smooth muscle cells; actives raise or lower the signal;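 further: VCAM-1 protein level quantified by ELISA on the cells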
[15] = read-out: Epidermal growth factor receptor (EGFR), EGFR (gene 1956); experiment: BSK_hDFCGF_EGFR: BioMAP Diversity Plus: hDFCGF Assay for Epidermal growth factor receptor (EGFR) Biomarker Activity (AID 2283057); conditions: primary human foreskin fibroblasts; actives raise or lower the signal
Procedure, shortened: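 EGFR levels by ELISA in human dermal fibroblast cultures, 24 h post-treatment, fitted bidirectionally versus DMSO. Parallel wells stained with sulforhodamine B to detect overt cytotoxicity.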

[16] = read-out: Interleukin-8 (IL8), CXCL8 (gene 3576); experiment: BSK_hDFCGF_IL8: BioMAP Diversity Plus: hDFCGF Assay for Interleukin-8 (IL8) Biomarker Activity (AID 2283058); conditions: primary human foreskin fibroblasts; actives raise or lower the signal
Procedure, shortened: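 Cells used are human skin primary fibroblasts. Chemical is added, cultures run 24 h, then IL-8 is quantified by ELISA, and gain or loss versus DMSO control is fitted in both directions.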

[17] = BSK_hDFCGF_Proliferation: Cell Proliferation Assessment in the BioMAP Diversity Plus: hDFCGF Assay (AID 2283059); conditions: primary human foreskin fibroblasts;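 further: curves fitted for both rise and fall of signal versus DMSO baseline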
Procedure, shortened: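 Steps: dose primary human dermal fibroblasts (foreskin); […] fix in 10% TCA; stain with 0.1% SRB; read 560 nm; fit gain or loss of signal against DMSO.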

[18] = read-out: Macrophage colony-stimulating factor (MCSF), CSF1 (gene 1435); experiment: BSK_hDFCGF_MCSF: BioMAP Diversity Plus: hDFCGF Assay for Macrophage colony-stimulating factor (MCSF) Biomarker Activity (AID 2283060); conditions: primary human foreskin fibroblasts; actives raise or lower the signal
Procedure, shortened: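 Primary human foreskin fibroblasts dosed with chemical; 24 h later, M-CSF quantified by ELISA; curves fitted in both directions vs DMSO negative control.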

[19] = BSK_hDFCGF_SRB: Viability Assessment in the BioMAP Diversity Plus: hDFCGF Assay (AID 2283061); conditions: primary human foreskin fibroblasts;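 further: cells exposed to compound for 24 h before the read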
Procedure, shortened: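 Readout is SRB absorbance at 560 nm, reflecting total protein in parallel cultures of human foreskin fibroblasts harvested 24 h after chemical dosing. Activity was fitted bidirectionally relative to DMSO.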

[20] = read-out: TIMP metallopeptidase inhibitor 1 (TIMP1), TIMP1 (gene 7076); experiment: BSK_hDFCGF_TIMP1: BioMAP Diversity Plus: hDFCGF Assay for TIMP metallopeptidase inhibitor 1 (TIMP1) Biomarker Activity (AID 2283062); conditions: primary human foreskin fibroblasts; actives raise or lower the signal
Procedure, shortened: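 Human skin fibroblasts (primary), hDFCGF system; compound exposure 24 h; TIMP-1 by ELISA; bidirectional fit vs DMSO negative control; overt cytotoxicity by SRB in parallel wells.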

[21] = read-out: Monokine induced gamma interferon (MIG), CXCL9 (gene 4283); experiment: BSK_hDFCGF_MIG: BioMAP Diversity Plus: hDFCGF Assay for Monokine induced gamma interferon (MIG) Biomarker Activity (AID 2283063); conditions: primary human foreskin fibroblasts; actives raise or lower the signal
Procedure, shortened: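 Chemicals were added to primary human foreskin fibroblast cultures, which were sampled 24 h later. MIG levels were then quantified by ELISA and responses fitted in both directions relative to DMSO.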

[22] = read-out: Matrix Metallopeptidase 1 (MMP1), MMP1 (gene 4312); experiment: BSK_hDFCGF_MMP1: BioMAP Diversity Plus: hDFCGF Assay for Matrix Metallopeptidase 1 (MMP1) Biomarker Activity (AID 2283064); conditions: primary human foreskin fibroblasts; actives raise or lower the signal
Procedure, shortened: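 Human foreskin fibroblasts exposed to chemical for 24 h; MMP1 detected by ELISA, with DMSO as baseline for bidirectional fitting.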

[23] = read-out: Vascular cell adhesion molecule 1 (VCAM1), VCAM1 (gene 7412); experiment: BSK_hDFCGF_VCAM1: BioMAP Diversity Plus: hDFCGF Assay for Vascular cell adhesion molecule 1 (VCAM1) Biomarker Activity (AID 2283065); conditions: primary human foreskin fibroblasts; actives raise or lower the signal
Procedure, shortened: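 Human foreskin fibroblast primary cells, chemical exposure 24 h; VCAM-1 by ELISA; bidirectional fit, DMSO = negative control/baseline.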

[24] = read-out: Plasminogen activator inhibitor-1 (PAI1), SERPINE1 (gene 5054); experiment: BSK_hDFCGF_PAI1: BioMAP Diversity Plus: hDFCGF Assay for Plasminogen activator inhibitor-1 (PAI1) Biomarker Activity (AID 2283066); conditions: primary human foreskin fibroblasts; actives raise or lower the signal
Procedure, shortened: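 PAI-1 levels in human dermal foreskin fibroblasts were quantified by ELISA 24 h after dosing, with gain or loss analysed against DMSO. Overt cytotoxicity was checked by sulforhodamine B total-protein staining in parallel cultures.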

[25] = read-out: Intercellular Adhesion Molecule 1 (ICAM1), ICAM1 (gene 3383); experiment: BSK_KF3CT_ICAM1: BioMAP Diversity Plus: KF3CT Assay for Intercellular Adhesion Molecule 1 (ICAM1) Biomarker Activity (AID 2283067); conditions: primary human keratinocytes with fibroblasts; actives raise or lower the signal
Procedure, shortened: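 ICAM-1 levels are measured by ELISA 24 h after dosing a primary human co-culture of keratinocytes and foreskin fibroblasts. Activity in either direction is fitted relative to DMSO vehicle.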

[26] = read-out: Interferon-gamma inducible Protein 10 (IP10), CXCL10 (gene 3627); experiment: BSK_KF3CT_IP10: BioMAP Diversity Plus: KF3CT Assay for Interferon-gamma inducible Protein 10 (IP10) Biomarker Activity (AID 2283068); conditions: primary human keratinocytes with fibroblasts; actives raise or lower the signal
Procedure, shortened: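 KF3CT co-culture (keratinocytes + foreskin fibroblasts), 24 h compound, IP-10 by ELISA; bidirectional fit vs DMSO baseline.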

[27] = BSK_KF3CT_SRB: Viability Assessment in the BioMAP Diversity Plus: KF3CT Assay (AID 2283069); conditions: primary human keratinocytes with fibroblasts;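 further: read 24 h after compound addition; fitted for both signal gain and loss against DMSO baseline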
Procedure, shortened: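 Overt cytotoxicity is assessed as total protein by sulforhodamine B staining in parallel human skin co-cultures at 24 h after dosing. DMSO serves as negative control and baseline.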

[28] = read-out: Interleukin-1 alpha (IL1a), IL1A (gene 3552); experiment: BSK_KF3CT_IL1a: BioMAP Diversity Plus: KF3CT Assay for Interleukin-1 alpha (IL1a) Biomarker Activity (AID 2283070); conditions: primary human keratinocytes with fibroblasts; actives raise or lower the signal
Procedure, shortened: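 Readout is IL-1a level by ELISA, compared bidirectionally with DMSO as baseline. Cells: human keratinocytes co-cultured with foreskin fibroblasts, harvested 24 h post-dose.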

[29] = read-out: TIMP metallopeptidase inhibitor 2 (TIMP2), TIMP2 (gene 7077); experiment: BSK_KF3CT_TIMP2: BioMAP Diversity Plus: KF3CT Assay for TIMP metallopeptidase inhibitor 2 (TIMP2) Biomarker Activity (AID 2283071); conditions: primary human keratinocytes with fibroblasts; actives raise or lower the signal
Procedure, shortened: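 TIMP-2 measured by ELISA at 24 h in human keratinocyte/fibroblast primary co-cultures exposed to chemicals. Both increases and decreases were fitted against DMSO. Parallel cultures were stained with SRB for total protein as an overt-cytotoxicity check.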

[30] = read-out: C-C motif chemokine 2 (Homo sapiens) (UniProt P13500); experiment: BSK_KF3CT_MCP1: BioMAP Diversity Plus: KF3CT Assay for Monocyte Chemoattractant Protein 1 (MCP1/CCL2) Biomarker Activity (AID 2283073); conditions: primary human keratinocytes with fibroblasts; actives raise or lower the signal
Procedure, shortened: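 ELISA readout of MCP-1 after 24 h chemical dosing of a human skin primary co-culture of keratinocytes and foreskin fibroblasts. Activity was fitted in both directions against DMSO.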

Measured: outcome

CCCC[N+](CCCC)(CCCC)CCCC
inactive: all assays above
